# Source: ChEMBL document CHEMBL1961873, “Compounds: GSK PKIS; Assays: Nanosyn kinase panel” (2012)
# Target: Proto-oncogene tyrosine-protein kinase ROS (Homo sapiens) (UniProt P08922);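 also: value given is the mean percent inhibition of ROS kinase activity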
# Details: at 1 µM
# Proto-oncogene tyrosine-protein kinase ROS (Homo sapiens), sequence (P08922 whole entry): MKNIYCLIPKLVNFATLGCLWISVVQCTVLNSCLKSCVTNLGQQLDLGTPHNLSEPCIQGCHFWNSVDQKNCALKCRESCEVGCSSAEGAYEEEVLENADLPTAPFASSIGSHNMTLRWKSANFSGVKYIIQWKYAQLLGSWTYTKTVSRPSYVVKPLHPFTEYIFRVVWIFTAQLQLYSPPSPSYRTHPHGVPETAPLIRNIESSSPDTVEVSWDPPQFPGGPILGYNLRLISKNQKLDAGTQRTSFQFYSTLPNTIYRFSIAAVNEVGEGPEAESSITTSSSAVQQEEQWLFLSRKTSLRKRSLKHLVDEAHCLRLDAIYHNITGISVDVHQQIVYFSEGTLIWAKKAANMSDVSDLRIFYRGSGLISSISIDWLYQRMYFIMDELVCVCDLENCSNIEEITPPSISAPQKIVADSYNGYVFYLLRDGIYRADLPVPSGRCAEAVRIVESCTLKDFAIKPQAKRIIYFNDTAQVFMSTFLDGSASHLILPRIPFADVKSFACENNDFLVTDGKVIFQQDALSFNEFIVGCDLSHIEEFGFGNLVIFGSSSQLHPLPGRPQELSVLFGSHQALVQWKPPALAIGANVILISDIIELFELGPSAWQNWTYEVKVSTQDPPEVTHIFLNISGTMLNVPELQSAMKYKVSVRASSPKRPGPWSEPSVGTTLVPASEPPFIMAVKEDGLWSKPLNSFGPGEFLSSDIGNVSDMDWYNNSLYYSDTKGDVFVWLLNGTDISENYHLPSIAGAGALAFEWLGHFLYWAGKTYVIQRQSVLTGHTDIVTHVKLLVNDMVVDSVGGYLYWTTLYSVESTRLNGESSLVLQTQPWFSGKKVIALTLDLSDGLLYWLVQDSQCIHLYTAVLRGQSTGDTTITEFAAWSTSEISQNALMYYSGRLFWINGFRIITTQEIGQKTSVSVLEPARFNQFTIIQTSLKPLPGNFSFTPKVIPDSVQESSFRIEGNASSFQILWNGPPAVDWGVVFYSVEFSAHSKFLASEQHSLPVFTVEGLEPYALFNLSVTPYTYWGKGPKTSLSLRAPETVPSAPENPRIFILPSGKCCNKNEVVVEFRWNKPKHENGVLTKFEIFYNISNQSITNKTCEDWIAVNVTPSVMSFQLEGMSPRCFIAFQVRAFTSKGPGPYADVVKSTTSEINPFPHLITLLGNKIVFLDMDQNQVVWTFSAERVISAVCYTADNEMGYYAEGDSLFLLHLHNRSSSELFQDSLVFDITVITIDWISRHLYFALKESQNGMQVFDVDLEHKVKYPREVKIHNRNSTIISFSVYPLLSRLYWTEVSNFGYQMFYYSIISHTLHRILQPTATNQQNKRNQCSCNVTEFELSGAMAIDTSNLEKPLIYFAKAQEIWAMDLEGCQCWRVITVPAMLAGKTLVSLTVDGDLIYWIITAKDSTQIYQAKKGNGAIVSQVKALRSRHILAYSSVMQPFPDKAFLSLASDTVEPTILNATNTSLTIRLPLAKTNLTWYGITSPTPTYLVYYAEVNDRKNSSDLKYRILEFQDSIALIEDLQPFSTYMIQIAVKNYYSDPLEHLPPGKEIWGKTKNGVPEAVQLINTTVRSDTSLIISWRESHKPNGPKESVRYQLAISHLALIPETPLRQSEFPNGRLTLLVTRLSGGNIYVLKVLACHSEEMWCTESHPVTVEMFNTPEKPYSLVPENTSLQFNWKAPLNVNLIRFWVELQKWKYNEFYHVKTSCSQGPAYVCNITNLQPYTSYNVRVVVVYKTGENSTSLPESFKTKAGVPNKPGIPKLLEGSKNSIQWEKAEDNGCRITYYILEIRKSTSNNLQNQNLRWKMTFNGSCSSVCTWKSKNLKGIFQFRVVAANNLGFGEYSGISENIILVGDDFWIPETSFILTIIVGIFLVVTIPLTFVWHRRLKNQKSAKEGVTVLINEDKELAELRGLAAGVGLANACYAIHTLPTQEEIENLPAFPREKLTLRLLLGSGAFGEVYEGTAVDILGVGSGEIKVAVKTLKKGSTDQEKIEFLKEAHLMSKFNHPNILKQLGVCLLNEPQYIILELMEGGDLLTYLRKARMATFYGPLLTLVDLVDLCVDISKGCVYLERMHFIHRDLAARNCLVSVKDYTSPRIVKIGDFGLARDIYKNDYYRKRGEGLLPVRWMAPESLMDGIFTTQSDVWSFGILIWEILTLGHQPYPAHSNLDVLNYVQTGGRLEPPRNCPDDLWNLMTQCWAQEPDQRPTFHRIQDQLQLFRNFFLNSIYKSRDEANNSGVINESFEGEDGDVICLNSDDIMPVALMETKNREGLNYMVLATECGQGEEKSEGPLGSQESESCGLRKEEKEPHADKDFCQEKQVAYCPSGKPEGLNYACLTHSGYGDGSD
row,SMILES,inhibition
1,COc1cc2ncnc(Nc3ccc(C)c(O)c3)c2cc1OC,10.2%
2,Cc1cc(-c2ccccn2)cc(C)c1/C=C/c1cncc(-c2nn[nH]n2)c1,10.9%
3,CC(C)c1ccc2c(c1)NC(=O)/C2=N/Nc1ccc(S(N)(=O)=O)cc1,3.01%
4,CCn1c(-c2nonc2N)nc2ccc(F)cc21,8.6%
5,CN(c1ccc(NC(=O)Nc2ccc(OC(F)(F)F)cc2)cc1)c1ccnc(Nc2cccc(S(N)(=O)=O)c2)n1,66.9%
6,c1ccc(Nc2ncc(-c3ccccc3)o2)cc1,5.92%
7,CCOc1nccc2c1nc(-c1nonc1N)n2CC,11.8%
8,COc1cccc(-n2ncc3c(N/N=C/c4ccc(S(C)(=O)=O)cc4)ncnc32)c1,27.2%
9,Cc1ccc2c(-c3ccnc(Nc4cccc(C(F)(F)F)c4)n3)c(-c3ccccc3)nn2n1,9.43%
10,NS(=O)(=O)c1cccc(Nc2cc(-c3ccc(F)cc3)n[nH]2)c1,4.36%
11,CCCN1CCCC(c2ccc(Nc3nc(Nc4cc(F)ccc4C(N)=O)c4cc[nH]c4n3)c(OC)c2)C1 (stereo unspecified),81.2%
12,CN1CCN(C(=O)c2ccc(NC(=O)Nc3ccc(N(C)c4ccnc(Nc5ccc(CS(C)(=O)=O)cc5)n4)cc3)cc2)CC1,54.1%
13,N#Cc1cccc(Nc2nccc(-c3cnn4ncccc34)n2)c1,74.2%
14,Nc1nccc(-c2c(-c3ccc(F)cc3)ncn2CCCN2CCOCC2)n1,5.81%
15,COc1cc(/C=N/Nc2ncnc3c2cnn3C(C)C)ccc1O,37.5%
16,O=C(Nc1ccc(Oc2ccc3[nH]c(NC(=O)c4ccco4)nc3c2)cc1)Nc1cc(C(F)(F)F)ccc1F,11.1%
17,Cc1ccc(Nc2ccnc(Nc3cccc(C(N)=O)c3)n2)cc1O,61.4%

row,SMILES,inhibition
1,COC(=O)c1cncc(/C=C/c2c(C)cc(O)cc2C)c1,6.7%
2,Cc1cc(O)cc(C)c1/C=C/c1cncc(C(=O)N(C)C)c1,7.84%
3,NC(=O)c1cccc(Nc2nccc(Nc3cccc(F)c3)n2)c1,60.8%
4,COc1cc2ncnc(Nc3ccc4c(cnn4Cc4ccccc4)c3)c2cc1OC,4.63%
5,CCn1c(-c2nonc2N)nc2c(C#CC(C)(C)O)nc(OCCNC)cc21,6.96%
6,Nc1nccc(C#Cc2cncnc2Nc2ccc(OCc3cccc(F)c3)c(Cl)c2)n1,16.2%
7,COC(=O)Nc1nc2cc(Oc3ccc(NC(=O)Nc4cccc(Br)c4)cc3)ccc2[nH]1,3.1%
8,O=C1Nc2ccccc2/C1=C/Nc1ccc2[nH]c(=O)[nH]c2c1,11.8%
9,NS(=O)(=O)c1ccc(Nc2cc(-c3cccc(O)c3)n[nH]2)cc1,12.1%
10,COc1cc2ncn(-c3cc(OCc4ccccc4S(C)(=O)=O)c(C#N)s3)c2cc1OC,68.7%
11,CC(C)c1ccc(Nc2nccc(-c3cnn4ncccc34)n2)cc1,62.4%
12,NS(=O)(=O)c1ccc(N/N=C2\C(=O)Nc3ccc(Cl)cc32)cc1,4.73%
13,FC(F)(F)c1ccc(-c2nn3ncccc3c2-c2ccnc(Nc3ccc4c(c3)OCCO4)n2)cc1,9.43%
14,Nc1ccc(C#Cc2cncnc2Nc2ccc(OCc3cccc(F)c3)c(Cl)c2)cc1,3.55%
15,Cc1ccc(O)cc1Nc1ccnc2ccc(S(C)(=O)=O)cc12,8.68%
16,NS(=O)(=O)c1ccc(NC=C2C(=O)Nc3ccc4ncsc4c32)cc1,36.8%

# Target: Proto-oncogene tyrosine-protein kinase Src (Homo sapiens) (UniProt P12931);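 also: values are averaged inhibition of Src, tested against the GSK PKIS kinase inhibitor set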
# Details: at 0.1 µM
# Proto-oncogene tyrosine-protein kinase Src (Homo sapiens), sequence (P12931 2-536 limits assumed): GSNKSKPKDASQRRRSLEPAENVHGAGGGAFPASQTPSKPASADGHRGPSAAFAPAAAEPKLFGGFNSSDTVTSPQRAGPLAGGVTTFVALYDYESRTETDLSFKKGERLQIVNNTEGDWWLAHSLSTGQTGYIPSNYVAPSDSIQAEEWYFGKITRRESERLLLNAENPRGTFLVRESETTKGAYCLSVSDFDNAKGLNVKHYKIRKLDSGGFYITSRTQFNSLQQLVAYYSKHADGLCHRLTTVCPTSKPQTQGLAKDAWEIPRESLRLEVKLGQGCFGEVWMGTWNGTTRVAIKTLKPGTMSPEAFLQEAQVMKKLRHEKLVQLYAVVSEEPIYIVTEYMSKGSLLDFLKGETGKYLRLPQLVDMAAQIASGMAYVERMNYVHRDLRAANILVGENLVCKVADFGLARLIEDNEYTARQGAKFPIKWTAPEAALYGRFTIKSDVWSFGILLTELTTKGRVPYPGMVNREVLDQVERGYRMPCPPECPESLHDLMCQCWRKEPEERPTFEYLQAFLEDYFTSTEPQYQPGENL
row,SMILES,inhibition
1,COc1cc2ncnc(Nc3ccc(C)c(O)c3)c2cc1OC,22.9%
2,Cc1cc(-c2ccccn2)cc(C)c1/C=C/c1cncc(-c2nn[nH]n2)c1,7.7%
3,CC(C)c1ccc2c(c1)NC(=O)/C2=N/Nc1ccc(S(N)(=O)=O)cc1,3.8%
4,CCn1c(-c2nonc2N)nc2ccc(F)cc21,4.3%
5,CN(c1ccc(NC(=O)Nc2ccc(OC(F)(F)F)cc2)cc1)c1ccnc(Nc2cccc(S(N)(=O)=O)c2)n1,41.9%
6,c1ccc(Nc2ncc(-c3ccccc3)o2)cc1,9.27%
7,COc1cccc(-n2ncc3c(N/N=C/c4ccc(S(C)(=O)=O)cc4)ncnc32)c1,56.5%
8,Cc1ccc2c(-c3ccnc(Nc4cccc(C(F)(F)F)c4)n3)c(-c3ccccc3)nn2n1,25.3%
9,NS(=O)(=O)c1cccc(Nc2cc(-c3ccc(F)cc3)n[nH]2)c1,3.21%
10,CCCN1CCCC(c2ccc(Nc3nc(Nc4cc(F)ccc4C(N)=O)c4cc[nH]c4n3)c(OC)c2)C1 (stereo unspecified),-0.17%
11,c1ccc(Cc2nc3ccc(Nc4ncnc5ccccc45)cc3[nH]2)cc1,0.79%
12,CN1CCN(C(=O)c2ccc(NC(=O)Nc3ccc(N(C)c4ccnc(Nc5ccc(CS(C)(=O)=O)cc5)n4)cc3)cc2)CC1,10.7%
13,N#Cc1cccc(Nc2nccc(-c3cnn4ncccc34)n2)c1,14.3%
14,Nc1nccc(-c2c(-c3ccc(F)cc3)ncn2CCCN2CCOCC2)n1,-0.33%
15,COc1cc(/C=N/Nc2ncnc3c2cnn3C(C)C)ccc1O,20.8%
16,O=C(Nc1ccc(Oc2ccc3[nH]c(NC(=O)c4ccco4)nc3c2)cc1)Nc1cc(C(F)(F)F)ccc1F,7.67%
17,Cc1ccc(Nc2ccnc(Nc3cccc(C(N)=O)c3)n2)cc1O,78.3%

row,SMILES,inhibition
1,COC(=O)c1cncc(/C=C/c2c(C)cc(O)cc2C)c1,11.8%
2,Cc1cc(O)cc(C)c1/C=C/c1cncc(C(=O)N(C)C)c1,1.66%
3,NC(=O)c1cccc(Nc2nccc(Nc3cccc(F)c3)n2)c1,16.7%
4,COc1cc2ncnc(Nc3ccc4c(cnn4Cc4ccccc4)c3)c2cc1OC,10.1%
5,CCn1c(-c2nonc2N)nc2c(C#CC(C)(C)O)nc(OCCNC)cc21,8.38%
6,Nc1nccc(C#Cc2cncnc2Nc2ccc(OCc3cccc(F)c3)c(Cl)c2)n1,0.36%
7,COC(=O)Nc1nc2cc(Oc3ccc(NC(=O)Nc4cccc(Br)c4)cc3)ccc2[nH]1,3.27%
8,O=C1Nc2ccccc2/C1=C/Nc1ccc2[nH]c(=O)[nH]c2c1,5.5%
9,NS(=O)(=O)c1ccc(Nc2cc(-c3cccc(O)c3)n[nH]2)cc1,3.91%
10,COc1cc2ncn(-c3cc(OCc4ccccc4S(C)(=O)=O)c(C#N)s3)c2cc1OC,3.54%
11,CC(C)c1ccc(Nc2nccc(-c3cnn4ncccc34)n2)cc1,1.55%
12,NS(=O)(=O)c1ccc(N/N=C2\C(=O)Nc3ccc(Cl)cc32)cc1,-2.96%
13,FC(F)(F)c1ccc(-c2nn3ncccc3c2-c2ccnc(Nc3ccc4c(c3)OCCO4)n2)cc1,0.84%
14,Nc1ccc(C#Cc2cncnc2Nc2ccc(OCc3cccc(F)c3)c(Cl)c2)cc1,5.95%
15,Cc1ccc(O)cc1Nc1ccnc2ccc(S(C)(=O)=O)cc12,92.2%
16,NS(=O)(=O)c1ccc(NC=C2C(=O)Nc3ccc4ncsc4c32)cc1,14.2%
